A selection: hits, their analogues and other compounds. The true share with any hit is near 2.5%.
YB-1 expr inh: inhibitors of YB-1 gene expression, primary screen, cell-based, fluorescence; U2OS, qRT-PCR YB-1 vs CDIP delta delta Cp, 16 h; hits give high values; zero = DMSO, each unit about twofold; delta delta Cp (YB-1 minus CDIP) (no concentration beside the values); 30,000 compounds, 0.37% hits;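 active = delta delta Cp rounded down to an integer at or above 3, about 3 SD of DMSO wells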;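 note: higher means less YB-1 transcript or more CDIP transcript relative to DMSO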
BJeLR viab HTS: BJeLR cell viability loss, primary screen, luminescence, CellTiterGlo ATP; viability loss activity score, % (concentration not given with the values); 30,000 compounds, 0.64% hits; BJeLR fibroblasts viability, 48 h; HRASV12, hTERT and SV40 LT/ST transformed; in the data active = viability loss activity score above about 50%;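 note: higher score means fewer live cells and less ATP luminescence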
MITF inhib: inhibitors of MITF, primary screen, MITF inhibitor project, cell-based, luminescence; TRPM1 promoter luciferase, 24 h; inhibition, % (concentration not given with the values); 37,000 compounds, 0.28% hits; AID 2240, 2010; in the data active = inhibition above about 85%;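 note: human melanocyte line stably carrying TRPM1 promoter luciferase reporter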
U2OS ROS induce: ROS inducers in U2OS cancer cells, primary screen, cell-based, H2DCF-DA fluorescence | U2OS ROS induction | ROS induction (% of piperlongumine), % at 10 µM | 46,000 compounds, 2% hits | AID 624156, 2012; in the data active = ROS induction above about 79%, passing the limit was not always enough;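 note: 0% = DMSO vehicle median and 100% = reference compound median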
Active calls of the source: *; ? = inconclusive; · = no result given.

SMILES	YB-1 expr inh	BJeLR viab HTS	MITF inhib	U2OS ROS induce
Cc1noc(C)c1NC(=O)Nc1cccc2c1O[C@@H](CN(C)S(C)(=O)=O)[C@H](C)CN([C@H](C)CO)C2=O	0.0697	·	-3.4	100.3*
CN(CC(=O)Nc1ccc(F)cc1F)S(=O)(=O)c1ccc2c(c1)c(=O)n(C)c(=O)n2C	·	-3.5	·	·
COC(=O)c1ccccc1NC(=S)N1CCCCC1	·	2.3	·	-9.4
O=C(CSc1nc2c(sc3ccccc32)c(=O)n1CC1CCCO1)c1ccccc1 (stereo not drawn)	·	5.0	·	111.5*
C[C@@H]1CN([C@@H](C)CO)C(=O)c2cc(NS(=O)(=O)c3ccccc3)ccc2O[C@H]1CN(C)Cc1ccc(C(F)(F)F)cc1	0.0501	8.7	-10.3	81.9*
COc1cccc(NC(=O)CCn2nc(-c3ccccc3OC)c3c(C)cc(C)nc32)c1	·	0.8	·	6.5
C[C@@H]1CN([C@H](C)CO)C(=O)Cc2cc(NS(=O)(=O)c3ccc(F)cc3)ccc2O[C@@H]1CN(C)Cc1ccc(-c2ccccc2)cc1	0.966	·	-8.2	107.3*
CCOC(=O)c1c(-c2ccccc2)oc2ccc(O)c(CSCC(=O)Nc3ccccc3)c12	9.59*	-4.0	19.5	20.2
Cc1cc(C)nc(NS(=O)(=O)c2ccc(NC(=O)C3(c4ccccc4)CCOCC3)cc2)n1	·	1.8	·	·
COc1ccc(S(=O)(=O)Nc2ccc3c(c2)C(=O)N([C@H](C)CO)C[C@H](C)[C@@H](CN(C)Cc2ccc(Cl)c(Cl)c2)OCCCC[C@@H](C)O3)cc1	-0.828	·	?	151.0*
C[C@H](CO)N1C[C@H](C)[C@H](CN(C)Cc2ccc(Cl)c(Cl)c2)Oc2c(NC(=O)CCCCCC(=O)Nc3ccccc3N)cccc2C1=O	-0.0691	·	41.3	121.4*
COc1ccc(CN(C)C[C@@H]2OCCCC[C@@H](C)Oc3ccc(NC(=O)c4ccccc4)cc3C(=O)N([C@H](C)CO)C[C@@H]2C)cc1	-0.163	·	0.7	146.6*
Cc1oc2c(c1C(=O)N1CCC(C)CC1)C(=O)c1ccccc1C2=O	0.424	30.6	85.0*	21.4
C[C@H](CO)N1C[C@H](C)[C@@H](CN(C)S(=O)(=O)c2ccccc2)Oc2c(NC(=O)c3nc4ccccc4s3)cccc2C1=O	-0.035	-2.7	-0.8	6.6
C[C@@H]1CN([C@H](C)CO)C(=O)c2cccc(NC(=O)CCCCCC(=O)Nc3ccccc3N)c2O[C@H]1CN(C)Cc1ccc2c(c1)OCO2	-0.23	·	48.4	106.1*
C=CCNC(=O)[C@H]1[C@@H]2C(=O)O[C@@H](c3ccccc3)[C@@H](c3ccccc3)N2[C@@H](c2ccc(OCCO)cc2)[C@]12C(=O)Nc1ccc(C#CC3(O)CCCCCC3)cc12	-0.491	·	·	49.0
C=CCNC(=O)[C@H]1[C@@H]2C(=O)O[C@@H](c3ccccc3)[C@@H](c3ccccc3)N2[C@@H](c2ccccc2OCCO)[C@]12C(=O)N(C(=O)OCCOC)c1ccccc12	0.0901	·	·	177.9*
Cc1nnc(SCc2ccc(F)cc2Cl)c2cc3occc3n12	·	-2.9	·	8.6
CC(=O)Nc1ccc(S(=O)(=O)NC(C)C)cc1	·	8.9	·	-6.8
Cc1ccc(S(=O)(=O)N2CCN(c3nc(NC4CCCC4)c4ccccc4n3)CC2)cc1	·	-9.3	·	151.6*
O=C(O)CCS(=O)(=O)c1nc(-c2ccccc2)cc(C(F)(F)F)n1	·	·	-24.3	0.7
CCSc1nc2c(c(=O)[nH]1)C(c1ccccc1)C1=C(CCCC1=O)N2 (stereo not drawn)	·	-7.0	·	·
COC(=O)C1=CN(C(CC(C)C)C(=O)OC)C=C(C(=O)OC)C1c1ccc(Br)cc1 (stereo not drawn)	-0.565	4.7	-4.6	95.0*
C[C@@H]1CN([C@H](C)CO)C(=O)c2cccc(NC(=O)CCCCCC(=O)Nc3ccccc3N)c2O[C@@H]1CN(C)Cc1ccc2c(c1)OCO2	0.0247	·	13.7	-5.5
COc1ccc(S(=O)(=O)NCCC(=O)NC2CCCCC2)cc1	·	6.3	·	2.6
SMILES	YB-1 expr inh	BJeLR viab HTS	MITF inhib	U2OS ROS induce
c1ccc2[nH]c(CSCCC3CCCCC3)nc2c1	·	5.5	·	-18.3
O=C(Nc1ccc(S(=O)(=O)N2CCCC2)cc1)c1ccc(COc2ccc3c(c2)CCC3)cc1	·	5.5	·	87.4*
COc1ccc(NC(=O)Nc2cccc3c2O[C@H](CN(C)S(C)(=O)=O)[C@H](C)CN([C@@H](C)CO)C3=O)cc1	-0.311	·	-3.6	-6.5
COc1ccccc1Cc1nnc(C(=O)NCCc2ccccc2)o1	·	11.3	·	·
C[C@@H]1CN([C@@H](C)CO)C(=O)c2cccc(NC(=O)Nc3ccc(F)cc3)c2O[C@@H]1CN(C)S(C)(=O)=O	-0.0311	·	-7.3	89.9*
Cc1ccc(N(Cc2ccco2)C(=O)c2cccc(S(=O)(=O)N(C)C)c2)cc1	·	·	9.9	137.7*
Cc1c2c(nc3c(C(=O)NC4CCCC(C)C4C)cnn13)CCCC2 (stereo not drawn)	·	-7.4	·	89.5*
CCNC(=S)N1N=C2c3ccccc3CCC2C1c1ccc(F)cc1 (stereo not drawn)	0.343	30.6	5.7	101.1*
C[C@H](CO)N1C[C@H](C)[C@H](CN(C)S(=O)(=O)c2ccc(Cl)cc2)Oc2c(NC(=O)NC3CCCCC3)cccc2C1=O	0.229	0.4	62.9	97.4*
Cc1cccc(N(C)S(=O)(=O)c2ccc3c(c2)n(C)c(=O)c(=O)n3C)c1	·	9.0	·	·
C[C@@H]1CN([C@H](C)CO)C(=O)Cc2cc(NS(=O)(=O)c3ccc(F)cc3)ccc2O[C@H]1CN(C)Cc1ccc(-c2ccccc2)cc1	0.646	·	11.9	65.2
Cc1ccc(CSc2nc3ccccc3c3nc(CCc4c(C)n[nH]c4C)nn23)cc1	·	-0.7	·	12.4
COc1c(C)c(O)c(C)c(O)c1C(=O)CCc1ccccc1	0.0891	2.8	5.3	-0.8
C[C@@H]1CCCCO[C@@H](CN(C)Cc2ccc(Cl)c(Cl)c2)[C@@H](C)CN([C@H](C)CO)C(=O)c2cc(NC(=O)Cc3ccccc3)ccc2O1	0.361	·	58.8	131.2*
COc1ccc(NC(=O)N(C)C[C@@H]2Oc3c(NC(=O)C4CC4)cccc3C(=O)N([C@@H](C)CO)C[C@H]2C)cc1	0.323	0.2	-11.5	86.9*

Screens: PubChem, Broad Institute
